About 83,000 compounds went through this panel and 20% of them were active in at least one assay; those are over-represented in the sample as a whole.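 Plates (96-well) were seeded with cells, treated with compound at one concentration, and incubated for 48 hours before percent growth was determined.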 Unmarked numbers belong to inactive results. Calls of active or inactive are those of the source. The calls were made as follows: active = growth percent below 10; inactive = the rest.

Common to all, as to assay: NCI-60 one-dose screen, 48 h (100 = growth as untreated, 0 = no growth, -100 = all killed)
Details in all cases: 10 µM unless noted

Assay [1] concerns EKVX NSCLC.
Assay [2] relates to SN12C renal.
In assay [3] the test system is UO-31 renal.
Assay [4] concerns TK-10 renal.
The test system of assay [5] is ACHN renal.
For assay [6], the system named is CAKI-1 renal.
For assay [7], the system named is A498 renal.
Assay [8] concerns CCRF-CEM leukemia.
Assay [9] deals with MOLT-4 leukemia.
For assay [10], the system named is SR leukemia.
The subject of assay [11] is RPMI-8226 leukemia.
Assay [12] has as its system OVCAR-8 ovarian.
Assay [13] deals with OVCAR-5 ovarian.
Assay [14] relates to OVCAR-4 ovarian.
Assay [15] has as its system SK-OV-3 ovarian.
The subject of assay [16] is IGROV1 ovarian.
The subject of assay [17] is HS 578T breast.
Assay [18] relates to NCI/ADR-RES ovarian.
Assay [19] has as its system T-47D breast.
Assay [20] relates to OVCAR-3 ovarian.

`CNC(=O)c1cc(-c2ccc(NC(=O)Nc3ccc(N4CCOCC4)c(C(F)(F)F)c3)cc2)nc2cccnc12`: the growth was 76.6% in [1]; 41.6% in assay [2]; 43.2% in assay [3]; 156% in assay [4]; 50.8% in assay [5]; 64% in assay [6]. Besides, the growth in [7] is 79.9%; in assay [8] it was 40.5%; in assay [9], 34.6%; in [10] it was 13.6%; in assay [11], 9.25% (active); in assay [12] it was 49.9%. The growth in assay [13] was 91.4%; in [14], 49.3%; in [15], 93.4%; in assay [16] it was 57.5%; in assay [17], 32.2%; in assay [18], 68.6%. The growth in assay [19] was 39.6%.
For `Cc1cc(C(=O)Nc2sc3c(c2C(N)=O)CCC(=O)C3)ccc1OCCN1CCCCC1`, the growth in assay [1] is 107%; in assay [2], 92.5%; in assay [3], 94.8%; in assay [4] it was 148%; in assay [5] it was 91.1%; in assay [6], 98.3%. Besides, the growth in assay [7] is 120%; in assay [8], 77.1%; in assay [9] it was 51.9%; in [10], 81.6%; in assay [11] it was 85.7%; in assay [12], 101%. Further, the growth was 119% in assay [13]; 108% in [14]; 91% in [16]; 97.7% in assay [20]; 102% in assay [17]; 89.4% in assay [19].
With `CN1C(=S)N(C)C2C1NN=C1SC(c3ccccc3)=CC(=O)N12` (stereo not drawn), the growth is 80.9% in assay [1]; 96.2% in assay [2]; 88.3% in [3]; 97.7% in assay [4]; 96.8% in assay [5]; 90.8% in assay [6]. In addition, the growth in assay [7] was 103%; in assay [8] it was 91%; in assay [9] it was 89.8%; in assay [10], 65.4%; in assay [11] it was 93.9%; in assay [12] it was 94.4%. The growth in [13] was 103%; in assay [14], 85.7%; in assay [15], 102%; in assay [16] it was 97.5%; in assay [20], 107%; in assay [17] it was 107%. Besides, the results for the growth in assay [18] and in assay [19] were 97.6% and 69.5%, respectively.
For `C=CCSc1ccc2c(c1)C(N1CCNCC1)=Nc1ccccc1O2`, the growth in [1] was 79.7% [8.25 µM]; in assay [2] it was 77.3% [8.25 µM]; in assay [3] it was 62.1% [8.25 µM]; in assay [4], 85% [8.25 µM]; in assay [5], 70.3% [8.25 µM]; in [6], 58.8% [8.25 µM]. For the same compound, the growth in [7] was 75.1% [8.25 µM]; in assay [8], 66.6% [8.25 µM]; in assay [9], 49.9% [8.25 µM]; in assay [10] it was 14.4% [8.25 µM]; in assay [11], 63.2% [8.25 µM]; in assay [12], 92.5% [8.25 µM]. For the same compound, the growth in assay [13] is 85.4% [8.25 µM]; in assay [14], 83.1% [8.25 µM]; in [15] it was 88.2% [8.25 µM]; in assay [16], 63.1% [8.25 µM]; in assay [17], 72.1% [8.25 µM]; in [18] it was 87.9% [8.25 µM]. In addition, the growth in assay [19] was 71.3% [8.25 µM].
Take `Cn1cc(-c2cc(N)n3nc(-c4cn(C)c5ccc(F)cc45)cc3n2)c2cc(F)ccc21`: the growth was 93.5% in assay [1]; 11.8% in assay [2]; 21.2% in assay [3]; 48.7% in assay [4]; -38.6% (active) in assay [5]; 56.5% in assay [6]. For the same compound, the growth in [7] is 72.6%; in assay [8], 3.2% (active); in assay [9] it was 3.58% (active); in assay [10], -16.2% (active); in [11], 13.5%; in assay [12] it was 20%. Also, the growth in assay [13] is 88.5%; in [14], 23.6%; in [15], 128%; in assay [16], 42.7%; in assay [20], -0.991% (active); in [18], 66.5%. Moreover, the growth in [19] was 22.5%.
In the case of `CCCC(=O)NC(c1cccnc1)c1cc(C)c2cccnc2c1O` (stereo not drawn), the growth was 31.5% in assay [1]; 45.7% in [2]; 26.6% in assay [3]; 45.5% in [4]; 20.2% in assay [5]; 28% in [6]. Also, the growth in [7] is 63.1%; in assay [8], 20.7%; in [9], 18.8%; in [10], 22.3%; in [11], 53.5%; in assay [12], 14%. For the same compound, the growth in [13] is 53.6%; in assay [14] it was 29.7%; in assay [15] it was 43.4%; in [16], 30.6%; in assay [20], -0.275% (active); in assay [18], 23.7%. Besides, the growth in assay [19] was 29.7%.
With `O=c1/c(=C\c2ccc(-c3ccccc3)o2)sc2nc(-c3ccccc3)nn12`, the growth in assay [1] was 99.9%; in [2], 97.3%; in [3] it was 89%; in [4], 95.1%; in [5] it was 102%; in [6], 96.4%. Moreover, the growth in [7] is 84.3%; in assay [8] it was 101%; in assay [9], 108%; in assay [10], 102%; in [11], 102%; in [12], 105%. Also, the growth in assay [13] is 104%; in assay [14], 107%; in [15] it was 105%; in assay [16], 103%; in assay [17], 95.4%; in assay [18] it was 101%. The growth in assay [19] is 92.9%.

The values are drawn from PubChem BioAssay (NCI).
